For 4 compounds, outcome and AC50 results are on record in PubChem BioAssay (EPA / NIEHS).

For assay [1], the target named is Bile acid receptor (Homo sapiens) (UniProt Q96RI1). Description: ATG_IR1_CIS: Attagene CIS-FACTORIAL HepG2 Assay for human Nuclear Receptor Subfamily 1 Group H Member 4 (NR1H4), IR1 submotif (AID 2282946). Particulars: IR1 reporter transcription, actives raise or lower the signal. The procedure, abridged: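 Transient MRTU transfection, HepG2; 24 h dosing; RNA → RT-PCR → 6-FAM primer extension → HpaI digest → capillary electrophoresis fluorescence. Gain/loss of signal fitted relative to DMSO.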

Assay [2] can be described thus: ATG_GRE_CIS: Attagene CIS-FACTORIAL HepG2 Assay for human Glucocorticoid Response Elements (GRE) (AID 2282947). Particulars: HepG2 GRE cis-reporter, Attagene multiplex mRNA; actives raise or lower the signal. The method, boiled down: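 Following 24 h chemical exposure of transiently transfected HepG2 cells, total RNA was reverse-transcribed and reporter cDNA amplified, fluorescently labelled and sized by capillary electrophoresis. Signal gain or loss was fitted relative to DMSO vehicle.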

Assay [3] is described as follows: ATG_ISRE_CIS: Attagene CIS-FACTORIAL HepG2 Assay for human Interferon Regulatory Factor 1 (IRF1) binding to an Interferon-Stimulated Response Element (ISRE) (AID 2282948). To be noted: HepG2 ISRE cis-reporter (Attagene), mRNA transcription readout; actives raise or lower the signal. The method, boiled down: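 Quantitation relies on labelled RT-PCR fragments separated by capillary electrophoresis. Human HepG2 cells bearing cis-promoter reporter constructs were treated 24 h; DMSO served as baseline for bidirectional fitting.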

Assay [4] is described as follows: ATG_M_32_CIS: Attagene CIS-FACTORIAL HepG2 Assay for M32 Transcription Factor (Internal Marker) (AID 2282949).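 Note: background control marker of the multiplexed CIS panel rather than a real target.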 To be noted: HepG2 Attagene cis-factorial M32 reporter, mRNA; actives raise or lower the signal. The procedure, abridged: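 Fluorescent capillary electrophoresis peaks of HpaI-digested, FAM-labelled RT-PCR reporter products give the signal. Source: transiently transfected human liver HepG2 cells, 24 h after chemical dosing; bidirectional fitting against DMSO.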

Assay [5] can be described thus: ATG_M_06_CIS: Attagene CIS-FACTORIAL HepG2 Assay for M06 Transcription Factor (Internal Marker) (AID 2282950). To be noted: HepG2 Attagene CIS-FACTORIAL M06 internal marker reporter; actives raise or lower the signal. The method, boiled down: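 Fluorescence-labelled RT-PCR products from cis-promoter reporter units, cut with HpaI and resolved by capillary electrophoresis, give the signal. Cells are human HepG2, dosed for 24 h. Serves as background control, fitted relative to DMSO.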

Assay [6] addresses Hypoxia-inducible factor 1-alpha (Homo sapiens) (UniProt Q16665). The assay is described as follows: ATG_HIF1a_CIS: Attagene CIS-FACTORIAL HepG2 Assay for human Hypoxia Inducible Factor 1 (HIF1A) (AID 2282951). Particulars: HepG2 Attagene cis-factorial HIF1a reporter transcription; actives raise or lower the signal. The method, boiled down: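 Fluorescence intensity of capillary-separated, 6-FAM-labelled reporter amplicons gives mRNA induction in HepG2 cells carrying transfected cis-promoter reporter units; cells exposed 24 h, responses fitted up or down from DMSO.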

The target of assay [7] is Hepatocyte nuclear factor 6 (Homo sapiens) (UniProt Q9UBC0). Description: ATG_HNF6_CIS: Attagene CIS-FACTORIAL HepG2 Assay for human Hepatocyte Nuclear Factor 6 (HNF6) (AID 2282952). To be noted: HepG2 Attagene cis-factorial HNF6 reporter transcription; actives raise or lower the signal. The procedure, abridged:
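Transiently transfected HepG2 cells expressing cis-regulated reporter transcription units were exposed to chemical for 24 h in a 24-well format. Reporter transcript abundance was determined by fluorescence capillary electrophoresis.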

Assay [8] addresses Heat shock factor protein 1 (Homo sapiens) (UniProt Q00613). The assay is described as follows: ATG_HSE_CIS: Attagene CIS-FACTORIAL HepG2 Assay for human Heat Shock Transcription Factor 1 (HSE) (AID 2282953). Particulars: HepG2 HSE cis-reporter, Attagene RNA transcription; actives raise or lower the signal. The method, boiled down:
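After a 24 h incubation with test chemical, transfected HepG2 cells were harvested for RNA; reporter transcripts were measured by RT-PCR and capillary electrophoresis. Values reflect gain or loss of signal relative to DMSO.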

The nature of assay [9]: ATG_MRE_CIS: Attagene CIS-FACTORIAL HepG2 Assay for human Metal Responsive Element (MRE) (AID 2282954). To be noted: HepG2 MRE cis-reporter transcription, Attagene multiplex; actives raise or lower the signal. The procedure, abridged: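 Step one: transfect HepG2 with cis-regulated reporter units. Step two: dose 24 h. Step three: isolate RNA, RT-PCR, 6-FAM label, HpaI digest, capillary electrophoresis. Fit bidirectionally to DMSO.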

Assay [10] in a line: ATG_PBREM_CIS: Attagene CIS-FACTORIAL HepG2 Assay for human Phenobarbital-responsive Enhancer Module (PBREM) (AID 2282955). To be noted: HepG2 PBREM cis-reporter, Attagene multiplexed transcription; actives raise or lower the signal. The procedure, abridged: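 Cells were transfected with cis-element reporter units and treated for 24 h, after which RNA was extracted and reporter transcripts measured by RT-PCR and capillary electrophoresis.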

Assay [11] concerns the target Paired box protein Pax-6 (Homo sapiens) (UniProt P26367). Description: ATG_Pax6_CIS: Attagene CIS-FACTORIAL HepG2 Assay for human Paired Box 6 (PAX6) (AID 2282956). Particulars: HepG2 CIS-FACTORIAL PAX6 reporter transcription, RNA readout; actives raise or lower the signal. The method, boiled down:
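After twenty-four hours of chemical exposure, transfected HepG2 cells are harvested for RNA. Cis-promoter reporter transcripts are amplified, fluorescently labelled and sized by capillary electrophoresis, with gain and loss of signal scored against DMSO.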

The nature of assay [12]: ATG_PXRE_CIS: Attagene CIS-FACTORIAL HepG2 Assay for human Pregnane X Receptor Element (PXRE) (AID 2282957). To be noted: HepG2 Attagene CIS-FACTORIAL PXRE reporter, mRNA; actives raise or lower the signal. The procedure, abridged: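 Cis-element reporter mRNA in human hepatoma HepG2 cells is measured 24 h post-dosing by RT-PCR, primer-extension labeling and capillary electrophoresis; gain or loss of signal is fitted relative to DMSO.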

A short description of assay [13]: ATG_PPRE_CIS: Attagene CIS-FACTORIAL HepG2 Assay for human Peroxisome Proliferator-activated Response Element (PPRE) (AID 2282958). To be noted: HepG2 PPRE cis-element reporter, Attagene transcription factor profiling; actives raise or lower the signal. The method, boiled down: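 In this cell-based multiplex, a PPRE cis element drives a reporter sequence in transiently transfected HepG2 cells. Following 24 h treatment, labeled cDNA amplicons are sized and quantified by capillary electrophoresis, with DMSO defining baseline.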

Assay [14] in a line: ATG_Sox_CIS: Attagene CIS-FACTORIAL HepG2 Assay for human SRY-box transcription factor (SOX) (AID 2282960). To be noted: HepG2 Attagene cis-factorial SOX reporter, mRNA; actives raise or lower the signal. The method, boiled down: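 Measures mRNA induction of a SOX1-associated reporter in HepG2 after 24 h dosing. Fluorescently labelled RT-PCR fragments are separated by capillary electrophoresis, and gain or loss relative to DMSO control is fitted.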

Assay [15] addresses Transcription factor Sp1 (Homo sapiens) (UniProt P08047). The assay is described as follows: ATG_Sp1_CIS: Attagene CIS-FACTORIAL HepG2 Assay for human Specificity Protein 1 (Sp1) (AID 2282961). To be noted: HepG2 Sp1 cis-reporter transcription, actives raise or lower the signal. The method, boiled down: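 Cells: HepG2, transiently transfected with cis-regulated multiplexed reporters. Exposure: 24 h. Detection: reporter transcripts amplified, fluorescently labeled, restriction-digested and sized by capillary electrophoresis. Analysis: bidirectional fit relative to DMSO.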

The target in assay [16] is Signal transducer and activator of transcription 3 (Homo sapiens) (UniProt P40763). Description: ATG_STAT3_CIS: Attagene CIS-FACTORIAL HepG2 Assay for human Signal Transducer and Activator of Transcription 3 (STAT3) (AID 2282963). To be noted: HepG2, Attagene cis-factorial STAT3 reporter transcription; actives raise or lower the signal. The method, boiled down: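 Transcript-level reporter assay. HepG2 transient MRTU transfection, 24 h exposure, fluorescence detection after RT-PCR and CE; DMSO baseline.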

Assay [17] in a line: ATG_TA_CIS: Attagene CIS-FACTORIAL HepG2 Assay for human TA Basal Promoter (AID 2282964). Particulars: HepG2 Attagene CIS-factorial TA basal promoter reporter; actives raise or lower the signal. The procedure, abridged:
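Multiplexed mRNA reporter assay, HepG2, 24 h. Reporter cDNA amplified, 6-FAM primer-extended, HpaI-cut, CE-sized; DMSO = negative control and baseline.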

Assay [18] in a line: ATG_TCF_b_cat_CIS: Attagene CIS-FACTORIAL HepG2 Assay for human T-Cell-Factor with beta-catenin (TCF/b-cat) (AID 2282965). To be noted: HepG2 TCF/beta-catenin cis-reporter transcription, actives raise or lower the signal. The method, boiled down: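 HepG2 cells transiently transfected with multiple cis-promoter-regulated reporter transcription units, so endogenous transcription factor activity is measured. Reporter mRNA read 24 hours after dosing by RT-PCR, fluorescent labelling and capillary electrophoresis; bidirectional fitting against DMSO.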

A short description of assay [19]: ATG_SREBP_CIS: Attagene CIS-FACTORIAL HepG2 Assay for human Sterol Regulatory Element Binding (SREBP) (AID 2282962). To be noted: HepG2 Attagene cis-factorial SREBP reporter, mRNA; actives raise or lower the signal. The method, boiled down: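 Twenty-four hours after chemical dosing of transfected HepG2 cultures, reporter RNA was converted to cDNA, amplified, end-labelled with 6-FAM and resolved by capillary electrophoresis. Responses were fitted relative to DMSO.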

A short description of assay [20]: ATG_RORE_CIS: Attagene CIS-FACTORIAL HepG2 Assay for human RAR-related Orphan Receptor Element (RORE) (AID 2282959). Particulars: HepG2 Attagene cis-factorial RORE reporter, mRNA; actives raise or lower the signal. The method, boiled down:
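Endogenous factor activity at a cis response element is read as reporter transcript levels in HepG2 cells, 24 h post-dose. Transcripts are quantified by RT-PCR with capillary electrophoresis, and data fitted in both directions against DMSO.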

The structures appear in SMILES notation. Calls of active or inactive are those of the source. Rule for the calls: active = hit-call score of the fitted dose curve at least 0.9, where 1 is the maximum; inactive = score below 0.9.

Chain of Transcription factor Sp1 (Homo sapiens) (P08047 whole entry, looked up): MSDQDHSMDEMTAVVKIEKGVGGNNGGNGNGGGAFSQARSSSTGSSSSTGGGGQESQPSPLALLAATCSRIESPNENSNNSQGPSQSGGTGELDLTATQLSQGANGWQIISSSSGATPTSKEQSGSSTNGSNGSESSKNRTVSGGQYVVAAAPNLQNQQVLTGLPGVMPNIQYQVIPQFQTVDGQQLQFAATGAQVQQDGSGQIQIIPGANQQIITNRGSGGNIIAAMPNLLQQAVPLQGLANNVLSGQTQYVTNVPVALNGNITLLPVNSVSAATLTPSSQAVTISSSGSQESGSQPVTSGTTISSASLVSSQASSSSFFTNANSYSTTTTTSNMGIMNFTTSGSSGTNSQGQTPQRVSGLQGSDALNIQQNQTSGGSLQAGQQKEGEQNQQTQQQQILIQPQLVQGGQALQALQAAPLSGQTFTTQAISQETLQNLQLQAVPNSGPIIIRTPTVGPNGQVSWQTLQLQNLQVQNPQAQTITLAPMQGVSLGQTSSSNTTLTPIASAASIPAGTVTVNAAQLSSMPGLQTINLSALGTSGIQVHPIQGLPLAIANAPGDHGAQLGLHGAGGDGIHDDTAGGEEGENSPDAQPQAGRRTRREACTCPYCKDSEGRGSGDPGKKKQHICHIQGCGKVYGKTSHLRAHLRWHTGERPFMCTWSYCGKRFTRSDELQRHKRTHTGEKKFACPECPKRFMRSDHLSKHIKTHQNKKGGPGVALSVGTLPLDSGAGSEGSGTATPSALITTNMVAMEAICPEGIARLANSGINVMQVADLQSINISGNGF
Chain of Bile acid receptor (Homo sapiens) (Q96RI1 whole entry, looked up): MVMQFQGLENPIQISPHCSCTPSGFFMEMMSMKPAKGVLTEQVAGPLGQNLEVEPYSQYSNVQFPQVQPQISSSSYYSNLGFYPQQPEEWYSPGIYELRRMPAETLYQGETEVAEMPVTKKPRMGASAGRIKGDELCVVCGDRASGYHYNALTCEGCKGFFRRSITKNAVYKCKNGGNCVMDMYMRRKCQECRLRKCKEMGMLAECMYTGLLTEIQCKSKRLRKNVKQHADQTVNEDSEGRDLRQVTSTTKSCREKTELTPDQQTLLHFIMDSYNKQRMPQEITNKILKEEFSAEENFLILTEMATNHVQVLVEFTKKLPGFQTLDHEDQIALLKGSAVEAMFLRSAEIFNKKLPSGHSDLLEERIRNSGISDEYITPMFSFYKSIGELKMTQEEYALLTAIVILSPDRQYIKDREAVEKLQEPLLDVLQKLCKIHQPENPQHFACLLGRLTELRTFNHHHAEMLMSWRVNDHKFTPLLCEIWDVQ
Chain of Heat shock factor protein 1 (Homo sapiens) (Q00613 whole entry, looked up): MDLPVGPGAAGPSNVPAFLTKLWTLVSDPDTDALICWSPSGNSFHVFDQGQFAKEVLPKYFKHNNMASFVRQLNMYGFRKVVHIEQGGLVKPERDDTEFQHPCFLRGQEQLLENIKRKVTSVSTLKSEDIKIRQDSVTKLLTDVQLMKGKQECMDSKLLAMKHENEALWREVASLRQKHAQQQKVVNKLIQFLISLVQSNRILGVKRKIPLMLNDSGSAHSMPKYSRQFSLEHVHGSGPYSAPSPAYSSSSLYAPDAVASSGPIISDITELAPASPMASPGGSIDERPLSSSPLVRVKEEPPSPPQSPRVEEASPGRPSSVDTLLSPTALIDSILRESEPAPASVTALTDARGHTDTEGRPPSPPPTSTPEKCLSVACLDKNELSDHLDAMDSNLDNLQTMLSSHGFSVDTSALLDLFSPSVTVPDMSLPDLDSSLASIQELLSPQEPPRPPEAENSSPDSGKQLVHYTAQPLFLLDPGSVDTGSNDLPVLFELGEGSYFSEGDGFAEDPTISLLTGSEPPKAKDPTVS
Chain of Signal transducer and activator of transcription 3 (Homo sapiens) (P40763 whole entry, looked up): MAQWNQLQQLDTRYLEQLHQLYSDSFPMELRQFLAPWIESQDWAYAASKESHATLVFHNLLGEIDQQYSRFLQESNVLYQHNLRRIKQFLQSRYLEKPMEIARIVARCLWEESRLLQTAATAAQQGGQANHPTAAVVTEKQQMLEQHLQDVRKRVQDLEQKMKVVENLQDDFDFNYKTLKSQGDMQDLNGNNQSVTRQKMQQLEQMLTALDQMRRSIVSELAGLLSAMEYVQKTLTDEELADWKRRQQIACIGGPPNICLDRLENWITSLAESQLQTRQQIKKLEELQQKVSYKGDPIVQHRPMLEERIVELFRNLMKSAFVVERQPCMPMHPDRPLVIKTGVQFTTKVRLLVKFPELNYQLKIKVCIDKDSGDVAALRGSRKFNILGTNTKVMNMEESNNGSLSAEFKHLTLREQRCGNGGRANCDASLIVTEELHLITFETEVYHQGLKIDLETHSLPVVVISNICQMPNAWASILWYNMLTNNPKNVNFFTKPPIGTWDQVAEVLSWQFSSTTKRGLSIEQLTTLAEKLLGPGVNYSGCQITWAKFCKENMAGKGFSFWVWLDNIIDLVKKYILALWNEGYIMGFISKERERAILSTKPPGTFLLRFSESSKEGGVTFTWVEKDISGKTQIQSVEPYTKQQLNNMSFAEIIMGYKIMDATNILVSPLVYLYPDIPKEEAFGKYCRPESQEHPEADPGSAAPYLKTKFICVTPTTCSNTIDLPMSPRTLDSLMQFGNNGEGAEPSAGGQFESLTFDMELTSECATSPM
Chain of Hypoxia-inducible factor 1-alpha (Homo sapiens) (Q16665 whole entry, looked up): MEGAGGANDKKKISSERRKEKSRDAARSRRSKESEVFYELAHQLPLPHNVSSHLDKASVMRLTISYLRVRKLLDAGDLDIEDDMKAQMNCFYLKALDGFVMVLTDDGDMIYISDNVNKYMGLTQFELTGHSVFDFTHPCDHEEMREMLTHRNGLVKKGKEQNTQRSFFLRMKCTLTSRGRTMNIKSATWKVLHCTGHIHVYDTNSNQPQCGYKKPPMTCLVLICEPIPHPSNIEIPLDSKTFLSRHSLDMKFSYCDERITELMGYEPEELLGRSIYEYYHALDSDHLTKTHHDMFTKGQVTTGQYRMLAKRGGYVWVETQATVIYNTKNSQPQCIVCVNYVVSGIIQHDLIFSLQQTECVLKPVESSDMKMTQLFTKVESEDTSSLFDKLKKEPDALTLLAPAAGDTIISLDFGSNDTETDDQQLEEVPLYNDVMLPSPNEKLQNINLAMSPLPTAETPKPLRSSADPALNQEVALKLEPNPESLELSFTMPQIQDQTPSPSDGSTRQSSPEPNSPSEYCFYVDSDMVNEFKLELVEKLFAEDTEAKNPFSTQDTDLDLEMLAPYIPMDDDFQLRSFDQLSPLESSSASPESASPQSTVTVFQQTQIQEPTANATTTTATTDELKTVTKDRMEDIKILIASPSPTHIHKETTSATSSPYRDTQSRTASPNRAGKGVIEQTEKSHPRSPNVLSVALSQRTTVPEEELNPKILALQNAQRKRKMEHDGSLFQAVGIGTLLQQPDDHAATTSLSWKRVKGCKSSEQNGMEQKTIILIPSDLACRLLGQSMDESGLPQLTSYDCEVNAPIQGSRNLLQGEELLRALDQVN
Chain of Paired box protein Pax-6 (Homo sapiens) (P26367 whole entry, looked up): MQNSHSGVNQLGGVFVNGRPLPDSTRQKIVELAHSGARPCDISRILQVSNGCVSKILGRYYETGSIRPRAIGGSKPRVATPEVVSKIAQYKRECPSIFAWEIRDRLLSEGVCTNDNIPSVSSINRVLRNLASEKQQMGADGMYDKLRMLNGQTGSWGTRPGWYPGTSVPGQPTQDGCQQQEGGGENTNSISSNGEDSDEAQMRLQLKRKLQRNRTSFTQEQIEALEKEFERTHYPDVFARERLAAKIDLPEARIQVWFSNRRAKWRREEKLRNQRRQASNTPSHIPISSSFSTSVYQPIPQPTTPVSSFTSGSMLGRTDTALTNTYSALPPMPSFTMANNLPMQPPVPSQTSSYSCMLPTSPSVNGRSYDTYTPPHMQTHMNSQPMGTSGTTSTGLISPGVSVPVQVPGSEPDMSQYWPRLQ
Chain of Hepatocyte nuclear factor 6 (Homo sapiens) (Q9UBC0 whole entry, looked up): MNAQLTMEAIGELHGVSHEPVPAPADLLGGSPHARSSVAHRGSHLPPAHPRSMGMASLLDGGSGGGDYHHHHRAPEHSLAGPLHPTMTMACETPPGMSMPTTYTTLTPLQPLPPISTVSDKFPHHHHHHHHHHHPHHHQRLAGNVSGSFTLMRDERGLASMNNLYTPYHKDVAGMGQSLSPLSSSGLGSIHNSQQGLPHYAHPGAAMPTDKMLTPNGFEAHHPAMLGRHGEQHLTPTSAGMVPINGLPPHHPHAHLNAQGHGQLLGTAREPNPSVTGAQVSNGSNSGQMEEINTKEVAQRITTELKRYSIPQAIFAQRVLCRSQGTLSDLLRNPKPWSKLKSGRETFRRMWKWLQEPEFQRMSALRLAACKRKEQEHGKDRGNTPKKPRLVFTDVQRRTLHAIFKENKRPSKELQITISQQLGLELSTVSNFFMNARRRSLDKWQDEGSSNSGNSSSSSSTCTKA

With `FC(F)(F)c1ccc(Cl)cc1`, the call in [1], in assay [2], in assay [3], in assay [4], in [5] and in assay [6] was inactive. In addition, the outcome in assay [7], in [8], in [9], in assay [10], in assay [11] and in assay [12] was inactive. Besides, the compound was classed as inactive in assay [13], in [14], in [15], in assay [16], in [17] and in assay [18].

As usually defined, the AC50 is the concentration at which the activity in the assay is half-maximal. As for `N#Cc1c(-c2ccc(Cl)cc2)[nH]c(C(F)(F)F)c1Br`, the compound was called inactive in assay [1], in assay [2], in assay [4], in assay [5], in assay [6] and in [7]. Further, the compound was classed as inactive in [11], in [13], in [14], in assay [15], in assay [16] and in assay [17]. Besides, the result in assay [18] was inactive. Moreover, the AC50 in assay [3] is 1 µM (active); in assay [8], 47.3 µM (active); in assay [9], 0.956 µM (active); in assay [10], 0.122 µM (active); in assay [12], 2.6 µM (active); in [19] it was 0.274 µM (active).

For `COP(N)(=S)OC`, the result in assay [1], in [2], in [3], in assay [4], in assay [5] and in assay [6] was inactive. Moreover, the result in [7], in [8], in assay [9], in assay [10], in assay [11] and in assay [13] was inactive. The compound was called inactive in [20], in [14], in assay [15], in [16], in [17] and in assay [18]. Besides, in assay [12], the concentration at half-maximal activity (AC50) was 47 µM (active).

`CCOc1ccc(C(C)(C)COCc2cccc(Oc3ccccc3)c2)cc1`: the compound was called inactive in assay [1], in assay [2], in [3], in [4], in [5] and in assay [6]. For the same compound, the outcome in assay [7], in [8], in assay [9], in assay [10], in assay [11] and in assay [13] was inactive. Further, the compound was called inactive in [14], in assay [15], in [19], in [16], in assay [17] and in assay [18]. The concentration at half-maximal activity (AC50) in [12] was 1.93 µM (active).
